38 compounds from PubChem BioAssay (Tox21) can be followed below.

Where “and” joins values, the source holds several entries; their conditions need not be identical. Equal entries are not always repeated. Records with an inconclusive call do not appear. Where a call stands in place of a potency, no number is given. Where a structure was tested more than once in an assay, its records may differ in their call. Calls of active or inactive are those of the source. Calls come from the whole dose curve; as a rule, active = well fitted cell-killing curve with a large enough effect in the repeat runs; inconclusive = weak or mixed curves, or effect the other way; inactive = no such curve, though single readings can be large or run the other way.

One test can be described thus: qHTS assay to identify small molecule antagonists of the glucocorticoid receptor (GR) signaling pathway - cell viability counter screen (AID 720693). Note: nearly all actives have a fitted effect of over 55% in size. The settings on record: GR-bla HeLa viability, CellTiter-Glo luminescence, 18 h, with 5 nM dexamethasone present; series mostly up to 58.5 µM; viability change, negative = cytotoxic: at the top concentration. For orientation: In qHTS, concentration-response curves come from the screen itself.
In the case of `CC(C)(C)c1cc(Cc2cc(C(C)(C)C)c(O)c(C(C)(C)C)c2)cc(C(C)(C)C)c1O`, the compound was classed as inactive.
Consider `CCOCCOCCOCCO`, for which the “viability change, negative = cytotoxic” value was 1.25% [at 78.9 µM] (inactive).
With `Clc1ccccn1`, the compound was called inactive.
For the compound `C=CCc1ccc(OC)c(OC)c1`, the compound was called inactive.
As to `O=C1c2ccccc2CCc2ccccc21`, the “viability change, negative = cytotoxic” value is 1.87% [at 78.9 µM] (inactive).
As for `C=CC(C)CCCC(C)(C)O` (stereo unspecified), the result was inactive.
Same read-out and setting: with `CCCCCCCCCCO` the entry was “inactive”; with `CN(C)c1ccc(Cc2ccc(N(C)C)cc2)cc1`, “inactive”.
As for `COc1ccc(OC)cc1`, the outcome was inactive.
Still for that read-out and setting: then `CC1(C)CC(N)CC(C)(CN)C1` (stereo unspecified), with “inactive”; and `CCCCCCCC=O`, with “inactive”; and `CC(=O)OC1CC(C)OC(C)O1` (stereo unspecified), with “inactive”.
Turning to `COCCOC(=O)c1ccccc1C(=O)OCCOC`, the compound was classed as inactive.
On to `CCCCCCCCCCN`, for which the outcome was inactive.
On the same count and under the same terms, then `CCCOC(=O)c1ccccc1`, with “inactive”.
The same measure, in the same setting: then `NC(=S)NNC(N)=S`, with “inactive”; and `CC1(C)NC(=O)NC1=O`, with “inactive”.
For the compound `CC(=O)c1ccc(O)cc1`, the compound was classed as inactive.
For `CC(C)(C#N)c1cc(Cn2cncn2)cc(C(C)(C)C#N)c1`, the compound was called inactive.
Still for that read-out and setting: then `O=C(OCC1CCC2OC2C1)C1CCC2OC2C1` (stereo unspecified), with “inactive”; and `C[C@]12CC[C@@H]3c4ccc(O)cc4CC[C@H]3[C@@H]1C[C@@H](O)[C@@H]2O`, with “inactive”; and `O=C(O)CCCCCCCCC(=O)O`, with “inactive”.
Same read-out and setting: then `CCCCCCC=O`, with “inactive”; and `O=S(=O)(O)c1ccccc1`, with “inactive”.
`CC(C)OP(=O)(CP(=O)(OC(C)C)OC(C)C)OC(C)C`: the “viability change, negative = cytotoxic” value was 1.23% (inactive).
In the case of `C=CC[N+](C)(C)CC=C`, the compound was called inactive.
Regarding `CC(=O)OCc1ccco1`, the result was inactive.
`O=C(O)c1ccc(S(=O)(=O)N(Cl)Cl)cc1`: the call was inactive.
Take `CCOC(=O)n1ccn(C)c1=S`: the compound was classed as inactive.
Same read-out and setting: with `Nc1ccc(Cl)c(N)c1` the entry was “inactive”; with `CCCCCCCCCCCC(=O)OC`, “inactive”; with `C=C(C)[C@H]1CC=C(C)C(=O)C1`, “inactive”.
Same read-out and setting: with `NCCCCCCN` the entry was “inactive”; with `CC1(C)OC[C@@H]2O[C@@]3(C(=O)O)OC(C)(C)O[C@H]3[C@@H]2O1`, “inactive”.
Regarding `CCOCC(=O)O`, the result was inactive.
Same read-out and setting: then `CSc1ccc(Cl)cc1`, with “inactive”; and `CN(C)c1ccc(O)c2c1C[C@H]1C[C@H]3[C@H](N(C)C)C(=O)C(C(N)=O)=C(O)[C@@]3(O)C(=O)C1=C2O`, with “inactive”; and `CC(=O)OCCOC(C)=O`, with “inactive”.

Another test can be described thus: qHTS assay for identifying genotoxic compounds that show differential cytotoxicity against isogenic chicken DT40 cell lines with known DNA damage response pathways - wild type cell line (AID 743012). Note: nearly all actives have a fitted effect of over 60% in size. Note: potency is the fitted concentration of half-maximal effect. The note with it: DT40 wild type chicken cells viability, CellTiter-Glo, 40 h; series mostly up to 68.4 µM; activity change, negative = cytotoxicity: at the top concentration. The procedure, abridged:
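Endpoint: CellTiter-Glo luminescence, 30 min RT. Cells: wild type DT40, 300/well. Exposure: compounds in DMSO, 40 h, 37 C/5% CO2, after ~0.5 h pre-incubation.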
For `CC(C)(C)c1cc(Cc2cc(C(C)(C)C)c(O)c(C(C)(C)C)c2)cc(C(C)(C)C)c1O`, the Potency result was “inactive and 61.1 µM (active)”.
In the case of `CCOCCOCCOCCO`, the Potency result was “inactive”.
Still for that read-out and setting: with `Clc1ccccn1` the entry was “inactive”; with `C=CCc1ccc(OC)c(OC)c1`, “inactive”; with `C=CC(C)CCCC(C)(C)O` (stereo unspecified), “inactive”.
On to `CCCCCCCCCCO`, for which the Potency result was “inactive”.
Take `CN(C)c1ccc(Cc2ccc(N(C)C)cc2)cc1`: the Potency is 27.3 µM (active).
Take `COc1ccc(OC)cc1`: the “activity change, negative = cytotoxicity” value is -8.51% (inactive).
On to `CC1(C)CC(N)CC(C)(CN)C1` (stereo unspecified), for which the Potency result was “inactive”.
The same measure, in the same setting: with `CCCCCCCC=O` the entry was “inactive”.
With `CC(=O)OC1CC(C)OC(C)O1` (stereo unspecified), the “activity change, negative = cytotoxicity” value is 2.82% (inactive).
For `COCCOC(=O)c1ccccc1C(=O)OCCOC`, the “activity change, negative = cytotoxicity” value was 0.263% (inactive).
As to `CCCCCCCCCCN`, the “activity change, negative = cytotoxicity” value is 6.65% (inactive).
`CCCOC(=O)c1ccccc1`: the Potency entry is “inactive”.
Consider `NC(=S)NNC(N)=S`, for which the “activity change, negative = cytotoxicity” value is 7.78% (inactive).
For `CC1(C)NC(=O)NC1=O`, the Potency result is “inactive”.
For the compound `CC(=O)c1ccc(O)cc1`, the Potency result was “inactive”.
On to `CC(C)(C#N)c1cc(Cn2cncn2)cc(C(C)(C)C#N)c1`, for which the Potency entry is “inactive”.
Same read-out and setting: then `O=C(O)CCCCCCCCC(=O)O`, with “inactive”; and `CCCCCCC=O`, with “inactive and 48.6 µM (active)”.
On the same count and under the same terms, with `O=S(=O)(O)c1ccccc1` the entry was “inactive”.
On to `C=CC[N+](C)(C)CC=C`, for which the Potency entry is “inactive”.
As for `O=C(O)c1ccc(S(=O)(=O)N(Cl)Cl)cc1`, the “activity change, negative = cytotoxicity” value is 4.59% (inactive).
Regarding `CCOC(=O)n1ccn(C)c1=S`, the Potency result is “inactive”.
`Nc1ccc(Cl)c(N)c1`: the Potency result was “inactive”.
On the same count and under the same terms, with `CCCCCCCCCCCC(=O)OC` the entry was “inactive”.
The same measure, in the same setting: with `C=C(C)[C@H]1CC=C(C)C(=O)C1` the entry was “inactive”.
As for `NCCCCCCN`, the “activity change, negative = cytotoxicity” value is 1.42% (inactive).
As for `CC1(C)OC[C@@H]2O[C@@]3(C(=O)O)OC(C)(C)O[C@H]3[C@@H]2O1`, the Potency result is “inactive”.
As to `CCOCC(=O)O`, the “activity change, negative = cytotoxicity” value was -0.32% (inactive).
Turning to `CSc1ccc(Cl)cc1`, the Potency entry is “inactive”.
Still for that read-out and setting: then `CN(C)c1ccc(O)c2c1C[C@H]1C[C@H]3[C@H](N(C)C)C(=O)C(C(N)=O)=C(O)[C@@]3(O)C(=O)C1=C2O`, with 21.1 µM (active) [middle of 4 runs]; and `CC(=O)OCCOC(C)=O`, with “inactive”.
